# Measured values: the supplement of paper PMC3545927
# The other results are listed elsewhere or left out. No count for the full screen is at hand.
# Molecular target: furin, P09958
# Experiment: furin cleavage Z-score vs untreated control; higher = more cleavage, active = 3.5 or more, inactive = 1 or less, 8 variable residues between constant flanks
# Protocol: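 Multiplexed peptide-cDNA fusion cleavage assay. 8-mer variable peptides flanked by constant Cys-Ala (N-term) and Ala-Gly-Asn-Ala-Ser-Ala-Ser-Ala (C-term) and conjugated to a cDNA oligonucleotide were bead-immobilised via the N-terminus. They were treated with purified furin at a 1:10 enzyme:substrate ratio in 50 mM HEPES pH 7.5, 1 mM CaCl2, 100 mM NaCl for 7.5, 15 or 30 min. Released cDNA was counted by next-generation sequencing, and log counts versus no-furin controls were lowess-adjusted and converted to robust Z-scores.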
# Chain of furin, P09958 (P09958 whole entry): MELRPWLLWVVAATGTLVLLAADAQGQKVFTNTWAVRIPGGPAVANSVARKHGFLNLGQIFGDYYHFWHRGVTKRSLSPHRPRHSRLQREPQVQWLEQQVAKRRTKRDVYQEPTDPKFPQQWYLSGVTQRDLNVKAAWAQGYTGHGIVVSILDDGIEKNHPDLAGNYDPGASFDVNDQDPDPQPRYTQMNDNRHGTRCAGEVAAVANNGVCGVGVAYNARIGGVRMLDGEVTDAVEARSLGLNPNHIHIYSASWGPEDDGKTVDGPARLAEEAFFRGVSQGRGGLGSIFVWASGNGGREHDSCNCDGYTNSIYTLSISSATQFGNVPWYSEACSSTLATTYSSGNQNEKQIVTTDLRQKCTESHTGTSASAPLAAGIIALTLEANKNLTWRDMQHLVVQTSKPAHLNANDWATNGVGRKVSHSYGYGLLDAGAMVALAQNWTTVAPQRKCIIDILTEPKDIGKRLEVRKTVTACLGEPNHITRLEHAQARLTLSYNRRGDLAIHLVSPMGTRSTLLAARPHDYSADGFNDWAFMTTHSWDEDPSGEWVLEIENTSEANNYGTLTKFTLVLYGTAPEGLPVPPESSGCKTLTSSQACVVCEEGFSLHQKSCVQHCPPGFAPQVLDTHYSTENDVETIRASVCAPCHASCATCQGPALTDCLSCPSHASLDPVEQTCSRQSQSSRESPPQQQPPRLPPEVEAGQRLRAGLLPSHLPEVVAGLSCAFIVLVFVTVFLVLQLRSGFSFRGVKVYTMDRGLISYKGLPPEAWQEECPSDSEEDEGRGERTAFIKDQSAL
Sequence,furin cleavage Z-score (7.5 min),furin cleavage Z-score (15 min),furin cleavage Z-score (30 min)
CAYVGGPLTNAGNASASA [HC1501],-0.238 (inactive),-0.463 (inactive),-0.523 (inactive)
CAQRVEFLVQAGNASASA [HC1470],-0.81 (inactive),1.84,0.832 (inactive)
CAARGSPPSVAGNASASA [HC1256],0.929 (inactive),-0.707 (inactive),1.93
CAETITLPQDAGNASASA [HC897],-1.02 (inactive),0.648 (inactive),-1.05 (inactive)
CAHVVTSTWVAGNASASA [HC2155],-1.33 (inactive),0.00684 (inactive),-0.368 (inactive)
CASTACSAHLAGNASASA [HC2503],0.199 (inactive),1.42,-0.356 (inactive)
CARMAWDMMMAGNASASA [HC319],-0.311 (inactive),-0.626 (inactive),-0.966 (inactive)
CATLPALSTGAGNASASA [HC501],-1.14 (inactive),0.758 (inactive),-0.483 (inactive)
CALKVPYFVRAGNASASA [HC614],-0.584 (inactive),0.223 (inactive),0.218 (inactive)
CAGASRSPRGAGNASASA [FS-237],3.32,4.49 (active),5.42 (active)
CAGAARLPRGAGNASASA [FS-777],0.571 (inactive),1.37,2.25
CADRSRTPRGAGNASASA [FS-759],3.99 (active),4.25 (active),4.12 (active)
CAGWLLSPRGAGNASASA [HC208],0.27 (inactive),-1.63 (inactive),0.774 (inactive)
CAPERRDVCWAGNASASA [FS-1677],-0.617 (inactive),-1.12 (inactive),0.841 (inactive)
CASRCGSGPWAGNASASA [HC458],-0.489 (inactive),-1.8 (inactive),-0.818 (inactive)
CAWLKRQKRNAGNASASA [FS-318],12.5 (active),12.8 (active),10.3 (active)
CALRRRLRKQAGNASASA [FS-362],4.47 (active),6.23 (active),5.78 (active)
CAFPDRVKRNAGNASASA [FS-770],3.16,3.37,3.96 (active)
CAERRRQAGAAGNASASA [FS-1879],-0.934 (inactive),-0.697 (inactive),-1.89 (inactive)
CALRRRQKRQAGNASASA [FS-1234],11.3 (active),12.6 (active),9.62 (active)
CACGKRFKKNAGNASASA [FS-219],1.2,-0.0472 (inactive),1.28
CATWHRLRKGAGNASASA [FS-1427],-1.13 (inactive),-0.138 (inactive),-1.3 (inactive)
CAFDQGWGPIAGNASASA [HC393],-0.624 (inactive),-1.32 (inactive),-0.893 (inactive)
CATTPCSGSGAGNASASA [HC1936],-2.04 (inactive),2.2,-0.763 (inactive)
CASTPCSGHLAGNASASA [HC2536],-0.918 (inactive),-1.44 (inactive),-0.11 (inactive)
CATDNRSRKRAGNASASA [FS-1658],-0.57 (inactive),0.304 (inactive),-1.94 (inactive)
CAEVCTSTWVAGNASASA [HC2200],-1.07 (inactive),-0.375 (inactive),0.694 (inactive)
